Consider 9 compounds from PubChem BioAssay AID865 (The Scripps Research Institute Molecular Screening Center, 2007).

This is one part of the list. The source made the active and inactive calls.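 How the source made its calls: active means activation above the screen-wide mean activation plus 3 SD (cut at about 8% in these data); inactive means the rest.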

A short description of the experiment: activators of NFAT-driven beta-lactamase reporter, confirmation, counter-screen for GALR2 agonist project, CHO NFAT-bla cells, FRET readout (AID 865).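 Further: 0% = DMSO with PBS wells and 100% = thapsigargin positive control wells.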 The note with it: at 5.6 µM, active compounds read high. Background: A counterscreen serves to expose hits that act by an unwanted route or on another target.
Take `COCCN(CCOC)S(=O)(=O)c1ccc(C(=O)Nc2nc3c(s2)CCc2ccccc2-3)cc1`: the activation is 2.54% (inactive).

`C=CCn1c(Oc2ccc(C(=O)OC)cc2)nc2c1c(=O)n(C)c(=O)n2C`: the activation is -0.9% (inactive). Turning to `COc1ccc(C(=O)CN2C(=O)NC(C)(c3ccc(C)cc3)C2=O)cc1OC` (centres undefined), the activation was -1.81% (inactive).

As to `CCCOc1ccc(C(=O)C(CCC(CNCC)C(=O)c2ccc(OCCC)cc2)CNCC)cc1` (centres undefined), the activation is 0.75% (inactive). The same measure for `Cc1ccc(Cc2c(C)nc3nc(SCC(=O)NCCN4CCOCC4)nn3c2C)cc1`: -0.81% (inactive); for `CC1(C)CC(=O)C=C(NCCN2CCNCC2)C1`: -2.3% (inactive); for `O=C(NC(=S)Nc1ccc(NC(=O)c2cccs2)cc1)c1ccc([N+](=O)[O-])cc1`: -1.18% (inactive). `COC(=O)c1ccc(NC(=O)C(C)N2C(=O)c3ccccc3C2=O)cc1` (centres undefined): the activation is -1.44% (inactive). With `Cn1c(=O)oc2cc(S(=O)(=O)N3CCC(C(=O)Nc4ccc(OC(F)(F)F)cc4)CC3)ccc21`, the activation was 1.18% (inactive).
